# BAZ2B block = BAZ2B (human) inhibition | Potency, µM (titrated, usually from 114 µM), for inactives: at the top dose activity change, negative = inhibition, usual class: inhibitors | 360,000 tested, 4.4% active | AID 504333 | AlphaScreen BAZ2B-H3K14Ac peptide displacement | Q9UIF8; further: on the % scale 0 is the no-effect control and ±100 the full control effect; nearly all actives have a fitted effect of over 60% in size
#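 AlphaScreen displacement of biotin-H3(5-23)K14Ac peptide (50 nM final) from BAZ2B (50 nM final) in PBS pH 7.4, 0.01% Tween-20; complex preformed 30 min RT, then compounds (top 110 uM) 30 min RT, beads 20 min dark.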
# HP1b binding inh = HP1-beta chromodomain-methylated histone interaction inhibition. P83916. AlphaScreen HP1-beta / biotin-H3K9me3 peptide binding. Potency, µM (series often up to 114 µM), inactives show top-dose activity change, negative = inhibition, actives largely listed as inhibitors. 390,000 tested, 0.56% active; further: nearly all actives have a fitted effect of over 70% in size
# Target sequence (P83916 whole entry, looked up): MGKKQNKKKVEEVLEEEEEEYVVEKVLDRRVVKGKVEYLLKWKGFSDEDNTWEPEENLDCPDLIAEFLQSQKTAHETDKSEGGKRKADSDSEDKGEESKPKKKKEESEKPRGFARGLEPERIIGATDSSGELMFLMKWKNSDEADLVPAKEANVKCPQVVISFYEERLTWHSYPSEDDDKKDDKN
#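 AlphaScreen: HP1-beta (50 nM) preformed 30 min with biotin-H3(1-18)K9me3 peptide (50 nM) in PBS pH 7.4, 0.01% Tween-20. Compound added for 30 min at RT, then streptavidin donor/nickel chelate acceptor beads (10 ug/mL) for 30 min.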
# G9a block = inhibitors of human histone lysine methyltransferase G9a; G9a H3K9 monomethylation, AlphaScreen, 2 h; Potency, µM (highest dose often 102 µM), without a hit: at the top dose activity, negative = inhibition, hits mostly inhibitors; 350,000 tested, 8.8% active; AID 504332; Q96KQ7; further: on the % scale 0 is the no-effect control and ±100 the full control effect; nearly all actives have a fitted effect of over 75% in size
# Target sequence (Q96KQ7 913-1193 limits assumed): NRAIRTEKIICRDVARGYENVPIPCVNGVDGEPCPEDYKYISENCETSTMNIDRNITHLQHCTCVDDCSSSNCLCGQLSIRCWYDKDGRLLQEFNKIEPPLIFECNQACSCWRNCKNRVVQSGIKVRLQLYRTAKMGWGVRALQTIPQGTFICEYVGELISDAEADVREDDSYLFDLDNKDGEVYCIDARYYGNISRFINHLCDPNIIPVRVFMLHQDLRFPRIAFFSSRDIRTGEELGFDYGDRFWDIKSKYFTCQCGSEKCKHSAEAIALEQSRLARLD
#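 G9a (20 nM) was preincubated 15 min with compound, then reacted 2 h at room temperature with 500 nM biotin-H3K9 peptide and 20 µM SAM. Monomethyl-H3K9 detected by AlphaScreen using anti-H3K9me1 antibody.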
# PLK1 PBD block = PLK1 (human) polo-box domain binding inhibition | Potency, µM, for the others: max response, negative = inhibition, hits mostly inhibitors | P53350 | Plk1 PBD binding of FITC phosphopeptide, fluorescence polarization | AID 720504 | 360,000 tested, 2.8% active; further: series mostly up to about 57 µM; on the % scale 0 is the no-effect control and ±100 the full control effect; nearly all actives have a fitted effect of over 65% in size
# JMJD2A Tudor inh = JMJD2A Tudor domain (human) inhibition; O75164; 390,000 tested, 4.4% active; AlphaScreen JMJD2A-Tudor / H3K4me3 peptide binding; Potency, µM (titrated, usually from 114 µM), without a hit: top-dose activity change, negative = inhibition, most hits filed as inhibitors; further: on the % scale 0 is the no-effect control and ±100 the full control effect; nearly all actives have a fitted effect of over 50% in size
# Sfp inh = Sfp phosphopantetheinyl transferase inhibition | Biochemical Sfp PPTase activity, qHTS | Potency, µM, for inactives: largest response in the series, negative = inhibition, hits mostly inhibitors | 310,000 tested, 3.5% active | AID 1490;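 further: the enzyme is Sfp with the accession as filed and its product quenches rhodamine fluorescence; 0% = enzyme reaction without inhibitor and -100% = no enzyme wells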
#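 After 15 min at room temperature with compound, 15 nM Sfp received 5 uM rhodamine-CoA plus 12.5 uM BHQ-2-ybbR (50 mM Hepes pH 7.6, 10 mM MgCl2). Rate came from the fluorescence difference over 30 min, ex 525/em 598 nm.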
# * marks the source's active call; other numbers are inactive results; ? = inconclusive; / = no result shown; ! = repeats disagree; [ ] = remark or other dose. In the library only some 12% were active in any assay of this set; here they are far more common. The call rests on the fitted dose curve; in most records, active means well fitted curve in the direction sought with a large enough effect; inconclusive means small, poorly fitted or top-dose-only effect, or another doubt; inactive means no such curve, though single readings can be large; an effect the other way counts as inactive or inconclusive. Potency means the concentration at half of the fitted maximal effect.
SMILES,BAZ2B block,HP1b binding inh,G9a block,PLK1 PBD block,JMJD2A Tudor inh,Sfp inh
O=C(O)c1ccccc1C(=O)N1CCN(Cc2ccc3c(c2)OCO3)CC1,-2%,18%,4%,0%,-10%,11%
CN(Cc1cccs1)c1ncnc2ccc(-c3ccc4cnn(C)c4c3)cc12,/,/,/,/,-32%,/
CC(C)(C)CNc1cc(N2CCOCC2)ccc1[N+](=O)[O-],?,-17%,32µM*,-5%,?,1%
O=C(c1cc([N+](=O)[O-])ccc1N1CCOCC1)N1CCN(c2ccc([N+](=O)[O-])cc2)CC1,-14%,8%,11µM*,-9%,-26%,/
Cc1ccc(CNC(=O)c2oc3c(c2C)-c2nn(Cc4ccc(Cl)cc4)cc2CC3)cc1,-2%,53%,1%[59 µM],/,-3%,/
CCOC(=O)c1ccc(N2C(=O)c3[nH]nc(-c4ccccc4)c3C2c2cccs2)cc1 (stereo unspecified),/,12%,-15%[59 µM],/,?,/
Cc1ccc(-c2onc(C)c2C)cc1S(=O)(=O)N1CCC(C)CC1,31%,97%,12%[59 µM],/,14%,/
Nc1ccccc1CCc1ccccc1N,/,/,/,-15%,/,/
Cc1ccc2c(c1)[nH]c1c(=O)n(CCN3CCNCC3)cnc12,0%,35%,45µM*,-9%,-18%,16%
CN(/N=C/c1cccc(Br)c1)C1=NS(=O)(=O)c2ccccc21,4%,70%,2%,-5%,-2%,2%
O=C(COC(=O)c1ccccn1)Nc1cccc(Cl)c1Cl,?,38%,50µM*,-8%,3%[57.1 µM],-2%
Cc1ccc(S(=O)(=O)N2CCCCC2)cc1NS(=O)(=O)c1ccccc1F,/,-10%,/,-15%,-21%,/
COc1ccc(Cl)cc1S(=O)(=O)Nc1ncn[nH]1,1%,50%,79µM*,?,-11%,-7%
CC(=O)CSc1nc2cc3c(cc2cc1C#N)OCCO3,-22%,21%,1µM*,0%,-9%,27%
CC(/C=C/c1ccccc1F)=N\NC(=O)c1ccc(Cl)cc1,-3%,-18%,15%[0.501 µM],5.3µM*,22µM*,-11%
O=C(Cc1nc2ccccc2[nH]1)c1ccc([N+](=O)[O-])cc1,-27%,18%,45µM*,-10%,-27%,16µM*
O=C1C2C3C=CC(C3)C2C(=O)N1c1ccc2ccccc2c1 (stereo unspecified),-19%,26%,10%,-2%,-6%,4%
C=C(C)CSc1nc(N)c(C#N)c(-c2ccc(C)cc2)c1C#N,-24%,16%,?,27µM*,-4%,-27%
CN(C(=O)CSc1nnc(-c2ccccc2)c(-c2ccccc2)n1)C1CCS(=O)(=O)C1 (stereo unspecified),-11%,32%,8%[59 µM],-17%,-27%,-4%
O=C1Nc2cc(C(=O)NCCN3CCCCCC3)ccc2S/C1=C\c1ccccc1,?,-13%,45µM*,-8%,?,40µM*
CCOC(=O)C1CCCN(C(=O)c2sc3nc(-c4ccc(OC)cc4)cn3c2C)C1 (stereo unspecified),?,25%,40µM*,-2%,-28%,-4%
O=C(N/N=C/c1ccccn1)c1sc2ccccc2c1Cl,40µM*,91%,/,-13%,?,-10%
CCCCn1c(CNC(=O)C23CC4CC(CC(C4)C2)C3)nnc1SC(C)CC (stereo unspecified),-30%,14%,22%[59 µM],-20%,-16%,-6%
CCOC(=O)c1c(C)[nH]c(-c2csc(C)n2)c1C,?,?,?,-19%,?,-3%
COc1ccccc1C(=O)N1CCN(C2CCN(Cc3ccccc3)CC2)CC1,56µM*,?,10µM*,-5%,7.9µM*,-18%
SMILES,BAZ2B block,HP1b binding inh,G9a block,PLK1 PBD block,JMJD2A Tudor inh,Sfp inh
Cc1nc(N2CCOCC2)nc2c1CCC2,0%,34%,17%,-14%,-4%,1%
CC(C)(C)c1ccc(OCC(O)CSc2ncn[nH]2)cc1 (stereo unspecified),-8%,30%,8.9µM*,-6%,32µM*,-13%
O=C(CSc1nc(C2CC2)n(-c2ccccc2)n1)NCc1ccco1,-7%,-2%,-10%[12.7 µM],-3%,-24%,/
CC(C)(C)Sc1ccc2nc3c(n2c1)CCCC3,?,4%,50µM*,-4%,-30%,-12%
Cc1cc(C2(c3ccc(O)c(C)c3)OC(=O)c3ccccc32)ccc1O,50µM*,-25%,?,-9%,?,-4%
CN(C)c1ccc(CNC(=O)CN2CCSc3ccc(S(=O)(=O)N(C)C)cc32)cc1,40µM*,-16%[57 µM],7.9µM*,/,45µM*,/
COC(=O)c1ccc(C(=O)OC)c(NC(=O)C2CC(=O)N(C3CCCC3)C2)c1 (stereo unspecified),/,13%[57 µM],/,-2%,?,/
Cc1ccc2nc(-c3ccc(C)o3)c(Nc3ccc4c(c3)OCCO4)n2c1,?,7%,4.5µM*,/,?,/
CCOC(=O)c1c(-c2ccccc2)csc1NC(=O)c1ccc(S(=O)(=O)N2CCOCC2)cc1,-3%,68%,-5%[59 µM],4%,13%,11%
COc1ccc(CCNC(=O)c2cc(-c3ccco3)nc3ccccc23)cc1,/,?,/,?,45µM*,/
CC(C)n1c(O)c(N=NC(=O)CNC(=O)Cc2ccc(Cl)cc2)c2ccccc21,-30%,-2%,?,-7%,?,9%
CC1CCCC(N2CCN(C(=O)c3ccc([N+](=O)[O-])cc3)CC2)C1 (stereo unspecified),56µM*,?,22µM*,-10%,22µM*,-14%
CCNc1cc(N2CCN(C3CCCCC3)CC2)c2noc3c2c1C(=O)c1ccccc1-3,35µM*,?,?,/,50µM*,/
CC(=O)c1cccc(NC(=O)CCC(=O)Oc2ccc(C)cc2)c1,10%,52%,3%,-1%,16%,5%
CCCN(Cc1ccccc1)C(=S)Nc1ccc(OCC)cc1,-20%,33%,6%,1%,1%,22%
CC(=O)c1ccc(N2CCN(C(=O)C3CCN(S(=O)(=O)c4cccc5nonc45)CC3)CC2)cc1,-13%,15%,5%[59 µM],/,-9%,/
CCNC(=O)c1cnc2sc(N3CCC(C)CC3)nn2c1=O,-5%,10%,-5%[59 µM],/,-7%,/
CC(NC(=O)c1ccco1)C1COc2ccccc2O1 (stereo unspecified),50µM*,-6%,25µM*,-21%,56µM*,5%
C=CCn1c(C(C)NC(=O)c2cccc(C)c2)n[nH]c1=S (stereo unspecified),-4%,39%,28µM*,-9%,18µM*,11%
CCCCCCCC(=O)NNC(=O)Cc1ccccc1,-37%,24%,0%[0.0925 µM],-6%,6%,1%
